Assay results reported in PubChem BioAssay (NCI).
Compounds without any hit were thinned out: in the full panel of roughly 83,000, 20% have a hit.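 Step 1: grow cells in 96-well plates. Step 2: add test compound at a single concentration. Step 3: incubate 48 h. Step 4: record percent growth.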 Calls of active or inactive are those of the source. Rule for the calls: active = growth percent below 10; inactive = the rest.

Experiments:
Assay in all cases: NCI-60 one-dose screen, 48 h (100 = growth as untreated, 0 = no growth, -100 = all killed)
Conditions in all cases: 10 µM unless noted
DU-145 prostate = test system: DU-145 prostate
K-562 leukemia = test system: K-562 leukemia
MALME-3M melanoma = test system: MALME-3M melanoma
MDA-MB-231 breast = test system: MDA-MB-231 breast
RXF 393 renal = test system: RXF 393 renal
SF-268 CNS = test system: SF-268 CNS
SF-295 CNS = test system: SF-295 CNS
SF-539 CNS = test system: SF-539 CNS
UACC-257 melanoma = test system: UACC-257 melanoma
M14 melanoma = test system: M14 melanoma

Measured: growth

COc1ccc(Cc2cnc(NC(=O)c3sc4ccccc4c3Cl)s2)cc1
active: K-562 leukemia 7% | RXF 393 renal 1.01% | SF-539 CNS -19.4%
inactive: DU-145 prostate 25% | MALME-3M melanoma 56.6% | MDA-MB-231 breast 41.9% | SF-268 CNS 52.9% | SF-295 CNS 14.9% | UACC-257 melanoma 49.8% | M14 melanoma 10.2%

CC[C@@H](c1ccc2cc(OC)ccc2c1)C(C)(C)C(=O)F
inactive: DU-145 prostate 104% | K-562 leukemia 104% | MALME-3M melanoma 97.1% | MDA-MB-231 breast 106% | RXF 393 renal 98.6% | SF-268 CNS 113% | SF-295 CNS 98.7% | SF-539 CNS 103% | M14 melanoma 99.2%
active: UACC-257 melanoma -0.544%

C=CCN=C(N)SCCCCCCSC(N)=NCC=C
inactive: DU-145 prostate 107% | K-562 leukemia 79.2% | MALME-3M melanoma 98.7% | MDA-MB-231 breast 94.8% | RXF 393 renal 109% | SF-268 CNS 95% | SF-295 CNS 97.3% | SF-539 CNS 99.6% | UACC-257 melanoma 87.8% | M14 melanoma 92.4%

Fc1ccc2c(c1)c(-c1nc(-c3c[nH]c4ncccc34)cs1)cn2CCCN1CCOCC1
inactive: DU-145 prostate 79.8% | MALME-3M melanoma 59.2% | MDA-MB-231 breast 36% | RXF 393 renal 39.5% | SF-268 CNS 50.8% | SF-295 CNS 27.5% | SF-539 CNS 67.3% | UACC-257 melanoma 83% | M14 melanoma 34.7%
active: K-562 leukemia 1.71%

N#Cc1c(-c2cccc([N+](=O)[O-])c2)cc(-c2ccc(Nc3nc(Nc4ccc(F)cc4)nc(Nc4ccc(F)cc4)n3)cc2)nc1N
active: RXF 393 renal -10.3%
inactive: DU-145 prostate 154% | K-562 leukemia 80.3% | MALME-3M melanoma 94.7% | MDA-MB-231 breast 91.9% | SF-268 CNS 164% | SF-295 CNS 102% | SF-539 CNS 127% | UACC-257 melanoma 107% | M14 melanoma 110%

COc1ccc(C2CC(c3ccc(Nc4nc(Nc5ccc(F)cc5)nc(Nc5ccc(F)cc5)n4)cc3)=NN2C(C)=O)cc1 (stereo not given)
inactive: DU-145 prostate 115% | K-562 leukemia 83.1% | MALME-3M melanoma 78.1% | MDA-MB-231 breast 122% | RXF 393 renal 94.4% | SF-268 CNS 103% | SF-295 CNS 81.2% | SF-539 CNS 92.1% | UACC-257 melanoma 111% | M14 melanoma 100%

Cc1cc2nc3c4ccccc4n(CCN(C)C)c3nc2cc1C
active: DU-145 prostate 1.97% | K-562 leukemia 8.35% | MALME-3M melanoma -10.5% | MDA-MB-231 breast 3.96% | RXF 393 renal 8.24% | UACC-257 melanoma 2.35%
inactive: SF-268 CNS 31.2% | SF-295 CNS 27.6% | SF-539 CNS 12.2% | M14 melanoma 13.2%

O=C(Nc1cccnc1Nc1ccc(Cl)cc1)c1cn(Cc2ccc(F)cc2)nn1
inactive: DU-145 prostate 106% | K-562 leukemia 108% | MALME-3M melanoma 117% | MDA-MB-231 breast 83.9% | RXF 393 renal 98.7% | SF-268 CNS 103% | SF-295 CNS 96.6% | SF-539 CNS 94.5% | UACC-257 melanoma 105% | M14 melanoma 101%

COc1ccc(OC)c(Nc2nnc(-c3ccc(Cl)cc3)o2)c1
inactive: DU-145 prostate 70% | K-562 leukemia 83.5% | MALME-3M melanoma 66.9% | MDA-MB-231 breast 85.6% | RXF 393 renal 90.4% | SF-268 CNS 55.4% | SF-295 CNS 29.2% | SF-539 CNS 50.7% | UACC-257 melanoma 104% | M14 melanoma 93.1%

C(/C=C/c1ccccc1)=Nc1ccc(CCc2ccc(N=C/C=C/c3ccccc3)cc2)cc1
inactive: DU-145 prostate 25.6% | K-562 leukemia 78.3% | MALME-3M melanoma 115% | MDA-MB-231 breast 92% | RXF 393 renal 83.8% | SF-268 CNS 104% | SF-295 CNS 73.3% | SF-539 CNS 108% | UACC-257 melanoma 97.9% | M14 melanoma 89.9%

COc1ccc(/C=C/C(=O)c2ccc(Nc3nc(Nc4ccc(F)cc4)nc(Nc4ccc(Cl)cc4)n3)cc2)cc1
inactive: DU-145 prostate 104% | K-562 leukemia 85.4% | MALME-3M melanoma 164% | MDA-MB-231 breast 95.3% | SF-268 CNS 100% | SF-295 CNS 81.8% | SF-539 CNS 109% | UACC-257 melanoma 107% | M14 melanoma 95.2%
active: RXF 393 renal 1.27%

O=C(c1ccc(F)c(Cl)c1)N1c2ccccc2Sc2ccccc21
inactive: DU-145 prostate 90.3% | K-562 leukemia 21.5% | MALME-3M melanoma 64.1% | MDA-MB-231 breast 61% | RXF 393 renal 70.8% | SF-268 CNS 66.8% | SF-295 CNS 64.3% | SF-539 CNS 62.3% | UACC-257 melanoma 61% | M14 melanoma 53.1%

Oc1c(I)cc(-c2nc3ccccc3s2)cc1CN(Cc1ccccn1)Cc1ccccn1
active: SF-539 CNS 4.13% | UACC-257 melanoma 0.435% | M14 melanoma -27.5%
inactive: DU-145 prostate 28.1% | K-562 leukemia 13.1% | MALME-3M melanoma 11.5% | MDA-MB-231 breast 34.9% | RXF 393 renal 33.3% | SF-268 CNS 20.8% | SF-295 CNS 18.5%

C=C1C(=O)O[C@H]2[C@H]1CC/C(CNC(=O)c1cc3ccccc3[nH]1)=C\CC[C@@]1(C)O[C@@H]21
active: DU-145 prostate -87.7% | K-562 leukemia -20.6% | MALME-3M melanoma -28.9% | MDA-MB-231 breast -46.6% | RXF 393 renal -76% | SF-268 CNS -27.3% | SF-539 CNS -77.1% | UACC-257 melanoma -49.2% | M14 melanoma -57.1%
inactive: SF-295 CNS 42.3%

CCOC(=O)c1c(NC(=O)c2ccc(C(C)(C)C)cc2)sc2cc(O)ccc12
inactive: DU-145 prostate 97.7% | K-562 leukemia 43.4% | MALME-3M melanoma 98.7% | MDA-MB-231 breast 110% | RXF 393 renal 115% | SF-268 CNS 102% | SF-295 CNS 105% | SF-539 CNS 90.9% | UACC-257 melanoma 97.3% | M14 melanoma 86.6%

Cc1ccc(O)c(NC(=O)c2ccc(CNc3ccnc(C(F)(F)F)c3)cc2)c1
inactive: DU-145 prostate 107% | K-562 leukemia 24.2% | MALME-3M melanoma 59.9% | MDA-MB-231 breast 48.9% | RXF 393 renal 92% | SF-268 CNS 79.9% | SF-295 CNS 17.2% | SF-539 CNS 35.1% | UACC-257 melanoma 71.3% | M14 melanoma 49.2%

CN1CCN(Cc2ccc(NC(=O)c3cncc(C#Cc4cncc5[nH]ncc45)c3)cc2C(F)(F)F)CC1
inactive: DU-145 prostate 20.2% | SF-295 CNS 29%
active: K-562 leukemia -5.05% | MALME-3M melanoma -65.7% | MDA-MB-231 breast -88.2% | RXF 393 renal -4.93% | SF-268 CNS 2.23% | SF-539 CNS -56.8% | UACC-257 melanoma 6.82% | M14 melanoma -57.6%

NS(=O)(=O)c1ccc(N/C=C/C(=O)c2cc3ccccc3oc2=O)cc1
inactive: DU-145 prostate 109% | K-562 leukemia 94.8% | MALME-3M melanoma 85% | MDA-MB-231 breast 85.2% | RXF 393 renal 102% | SF-268 CNS 95.5% | SF-295 CNS 103% | SF-539 CNS 93% | UACC-257 melanoma 110% | M14 melanoma 89.5%

c1ccc(CCc2ccccc2-c2cc(-c3ccccc3)on2)cc1
inactive: DU-145 prostate 92% | K-562 leukemia 71.2% | MALME-3M melanoma 102% | MDA-MB-231 breast 84.3% | RXF 393 renal 94.2% | SF-268 CNS 97.1% | SF-295 CNS 96.3% | SF-539 CNS 93.8% | UACC-257 melanoma 99.9% | M14 melanoma 87.8%

CC(=O)c1cc(-c2ccccc2N)n(-c2ccc3c(c2)OCO3)c1C
inactive: MALME-3M melanoma 48.7% | MDA-MB-231 breast 21.3% | RXF 393 renal 39.7% | SF-268 CNS 31.5% | UACC-257 melanoma 76.6% | M14 melanoma 10%
active: DU-145 prostate 9.47% | K-562 leukemia 5.63% | SF-295 CNS -10% | SF-539 CNS -0.915%

CCOC(=O)c1c(-c2ccc(Cl)cc2)c(C#N)c2c(C#N)c(N)nn2c1N
inactive: DU-145 prostate 74.9% | K-562 leukemia 15.4% | MALME-3M melanoma 72.9% | MDA-MB-231 breast 75.7% | RXF 393 renal 77% | SF-268 CNS 77.3% | SF-295 CNS 57.2% | SF-539 CNS 71.6% | UACC-257 melanoma 60.3% | M14 melanoma 75.5%

O=C(Cn1nnc2ccccc21)N/N=C/c1ccccc1F
inactive: DU-145 prostate 107% | K-562 leukemia 94.3% | MALME-3M melanoma 102% | MDA-MB-231 breast 91.1% | RXF 393 renal 101% | SF-268 CNS 93.9% | SF-295 CNS 111% | SF-539 CNS 102% | UACC-257 melanoma 93% | M14 melanoma 108%

CS(=O)(=O)Nc1cncc(-c2ccc3ncnc(Nc4ccc(F)c(Cl)c4)c3c2)c1
inactive: DU-145 prostate 36.5% | K-562 leukemia 35.3% | MALME-3M melanoma 44.1% | MDA-MB-231 breast 54.6% | RXF 393 renal 24.9% | SF-268 CNS 41.5% | SF-295 CNS 44.5% | SF-539 CNS 32.5% | UACC-257 melanoma 35.2% | M14 melanoma 52.5%

COC(=O)C1=C(C(=O)Nc2cccnc2)C2OC1(C(Cc1ccccc1)Oc1ccccc1)C1OC21 (stereo not given)
active: K-562 leukemia -48.4% | MALME-3M melanoma -74.7%
inactive: DU-145 prostate 72.8% | MDA-MB-231 breast 59.8% | RXF 393 renal 59.1% | SF-268 CNS 86.5% | SF-295 CNS 100% | SF-539 CNS 72% | UACC-257 melanoma 79.1% | M14 melanoma 11.7%

Cn1cc(-c2csc(-c3cn(C(=O)OC(C)(C)C)c4ccccc34)n2)c2ccnc(Cl)c21
inactive: DU-145 prostate 74.1% | K-562 leukemia 68.1% | MALME-3M melanoma 90% | MDA-MB-231 breast 38.3% | RXF 393 renal 63.6% | SF-268 CNS 71.8% | SF-295 CNS 62.4% | SF-539 CNS 68.3% | UACC-257 melanoma 59.5% | M14 melanoma 79%

Cc1ccc(C)c(-n2c(-c3ccc(Br)cc3)csc2=NC(=O)c2ccccc2F)c1
inactive: DU-145 prostate 102% | K-562 leukemia 23.9% | MALME-3M melanoma 73.9% | MDA-MB-231 breast 84.1% | RXF 393 renal 81.8% | SF-268 CNS 99.6% | SF-295 CNS 73% | SF-539 CNS 89% | UACC-257 melanoma 57% | M14 melanoma 81.3%

Cn1c(=O)c2c(c3ccccc31)OC(N)=C(C#N)C21C(=O)c2ccccc2C1=O
inactive: DU-145 prostate 107% | K-562 leukemia 111% | MALME-3M melanoma 86.5% | MDA-MB-231 breast 81.6% | RXF 393 renal 91% | SF-268 CNS 93% | SF-295 CNS 102% | SF-539 CNS 91.9% | UACC-257 melanoma 108% | M14 melanoma 87.2%
